Measured values taken from PubChem BioAssay (EPA / NIEHS).
Active and inactive are the calls of the source. How the source made its calls: active means hit-call score of the fitted dose curve at least 0.9, where 1 is the maximum; inactive means score below 0.9.

Test: ATG_MRE_CIS: Attagene CIS-FACTORIAL HepG2 Assay for human Metal Responsive Element (MRE) (AID 2282954)
Conditions: HepG2 MRE cis-reporter transcription, Attagene multiplex; actives raise or lower the signal
Outline: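 Endogenous MRE-dependent transcription read as reporter mRNA in transiently transfected human HepG2 cells at 24 h. RNA reverse-transcribed, PCR-amplified, labelled and resolved by capillary electrophoresis; gain or loss relative to DMSO.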

SMILES | outcome | AC50
Nc1nc(N)c2nc(CNc3ccc(C(=O)N[C@@H](CCC(=O)O)C(=O)O)cc3)cnc2n1 | inactive | –
COc1cc(S(=O)(=O)O)c(C)cc1N=Nc1c(O)ccc2cc(S(=O)(=O)O)ccc12 | inactive | –
CN1CCN(Cc2cc(-c3ccc4[nH]c(=O)oc4c3)co2)[C@@H](c2ccc(F)cc2)C1 | – | 48.6 µM (active)
FC(F)(F)C(F)(F)C(F)(F)C(F)(F)C(F)(F)C(F)(F)CCI | inactive | –
Cc1nc(C)nc(N2C[C@@H](C)N(c3ccnc([C@@H](C)O)n3)[C@@H](C)C2)n1 | inactive | –
NS(=O)(=O)c1cc2c(cc1Cl)NCNS2(=O)=O | inactive | –
Cc1c(C(=O)O)c(O)cc2c1C(=O)c1c(O)c([C@@H]3O[C@H](CO)[C@@H](O)[C@H](O)[C@H]3O)c(O)c(O)c1C2=O | inactive | –
Cc1cc(NC(=O)C(=O)O)cc(C)c1Oc1ccc(O)c2c1CCC2 | inactive | –
O=C(O)Cc1ccccc1Nc1c(Cl)cccc1Cl | inactive | –
O=c1[nH]cc(F)c(=O)[nH]1 | inactive | –
